The results in this text go back to PubChem BioAssay AID709 (SRMLSC, 2007).

Screen size: about 65,000 compounds; about 3,600 (5.5%) were called active.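 How the source made its calls: active means at 10 µM, mean starting fluorescence two-fold or more over control wells; inactive means the rest.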 This excerpt belongs to a sample that is enriched for actives.

The assay can be described thus: intrinsic fluorescence of library compounds, ex339/em460 – biochemical, MLSMR library, data from DPM-DC assay, artefact control, profiling panel (AID 709).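 Further: signal is the first read of a kinetic run.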 Conditions: compound autofluorescence, ex339/em460 nm, NADH buffer; at 10 µM; hits give high values; 1 = no-compound wells, NADH background.
On to `CC1CCN(c2oc(-c3ccccc3F)nc2C#N)CC1`, for which the fluorescence fold increase was 2.45 (active). Turning to `CCOC(=O)c1csc(NC(=O)c2ccc(S(=O)(=O)N3CCCC3)cc2)n1`, the fluorescence fold increase was 2.49 (active). `Cc1nn2c3cc(N4CCOCC4)ccc3nc2c2ccccc12`: the fluorescence fold increase was 1.11 (inactive).

Turning to `Fc1cc(F)c2nc(N3CCOCC3)sc2c1`, the fluorescence fold increase was 1.07 (inactive). In the case of `Cc1ccc(C)c(S(=O)(=O)n2cnc3ccccc32)c1`, the fluorescence fold increase was 1.02 (inactive). Then `COCCNC(=O)c1snc2ccc(Cl)cc12`, with 1.2 (inactive); and `CCOC(=O)c1cc2n(c1N)-c1ccccc1C2=O`, with 1.16 (inactive); and `COc1ccc(OC)c2c1sc(=NC(=O)CN1C(=O)CCC1=O)n2C`, with 1.13 (inactive). As to `CCCCN(CCCC)C(=O)CCS(=O)(=O)c1ccc2c(c1)n(C)c(=O)c(=O)n2C`, the fluorescence fold increase was 1.23 (inactive).

Regarding `COc1ccc(CCNC(=O)c2ccc3c(c2)NC(=O)C(N2CCOCC2)S3)cc1OC` (configuration not stated), the fluorescence fold increase was 1.05 (inactive). The result for `COc1ccc(C2CC(c3ccc(C)cc3)Nc3nc(N)nn32)cc1` (configuration not stated) reads 1.09 (inactive).

Turning to `C=C(C)Cn1c(SCC(=O)NCc2ccco2)nc2sc3c(c2c1=O)CCC3`, the fluorescence fold increase was 1.09 (inactive). As to `CC(C)CCNc1nc(N2CCCC2)c2c(c1C#N)CCN(C)C2`, the fluorescence fold increase is 1.63 (inactive). The result for `CCOC(=O)c1ccc(CS(=O)c2ccc(Cl)cc2)o1` (configuration not stated) reads 1.02 (inactive); that for `COc1ccc(-n2nc3c(c2NC(=O)Cc2cccc(C)c2)CS(=O)C3)cc1` (configuration not stated), 1.15 (inactive); that for `CCN(CC(=O)NCc1cccs1)c1nnnn1-c1ccccc1`, 1.04 (inactive). Regarding `O=c1c2cc3c(=O)n(CC4CCCO4)c(=O)c3cc2c(=O)n1CC1CCCO1` (configuration not stated), the fluorescence fold increase is 1.07 (inactive). Then `CCN(CC)S(=O)(=O)c1ccc2[nH]cc(C(=O)NCCc3ccccc3)c(=O)c2c1`, with 1.58 (inactive). With `CN(CCc1ccccn1)S(=O)(=O)c1ccc2c3c(cccc13)C(=O)N2`, the fluorescence fold increase was 3.89 (active).

Consider `c1ccc(-n2ncc3c2ncn2c(CSc4nc5ccccc5s4)nnc32)cc1`, for which the fluorescence fold increase was 1.81 (inactive). Take `Cc1c(C(=O)Nc2ccccc2Cl)oc2ccc(S(=O)(=O)N3CCC4(CC3)OCCO4)cc12`: the fluorescence fold increase is 3.37 (active).

In the case of `CCOC(=O)c1[nH]c2ccc(OC)cc2c1NC(=O)CCN1CCN(Cc2ccccc2)CC1`, the fluorescence fold increase was 2.37 (active).

`Cc1cc(NCc2ccco2)n2c(nc3ccccc32)c1C#N`: the fluorescence fold increase is 2.23 (active).

Turning to `COc1ccc(CCNS(=O)(=O)c2ccc(F)cc2)cc1OC`, the fluorescence fold increase is 1.09 (inactive).

`CC(CNC(=O)c1ccc(Br)o1)NC(=O)c1ccc(Br)o1` (configuration not stated): the fluorescence fold increase was 1.02 (inactive).

In the case of `COC(=O)C(CC(=O)Nc1cc(C)ccc1C)Nc1ccccc1OC` (configuration not stated), the fluorescence fold increase was 1.02 (inactive). In the case of `Cc1noc(COc2ccccc2OCC(O)CNC(C)(C)C)n1` (configuration not stated), the fluorescence fold increase is 1.04 (inactive). With `O=C(NCc1ccc(Cl)cc1)c1cc2c(nc3sccn32)s1`, the fluorescence fold increase was 2.6 (active). On to `NC(=O)CSc1oc(-c2cccs2)nc1S(=O)(=O)c1ccccc1`, for which the fluorescence fold increase was 1.22 (inactive).

Regarding `CC1Cc2cc(/C(O)=C3\C(=O)C(=O)N(CCN4CCOCC4)C3c3ccccc3F)ccc2O1` (configuration not stated), the fluorescence fold increase was 1.11 (inactive). `CC(C)C(C(=O)NC1CCCCC1)N(CC1CCCO1)C(=O)CNS(=O)(=O)c1ccc(F)cc1` (configuration not stated): the fluorescence fold increase was 1.11 (inactive). For the compound `COc1ccc(OC)c(C(=O)CSc2nnc(-c3cccs3)o2)c1`, the fluorescence fold increase is 3.64 (active).

With `Cc1cc(=O)[nH]c(SCC(N)=O)c1C#N`, the fluorescence fold increase is 1.12 (inactive). Then `Cc1ccc(S(=O)(=O)C(C#N)c2nc3ccccc3nc2N2CCCC2)cc1C` (configuration not stated), with 2.44 (active). The result for `O=C(NCc1ccco1)c1cc(-c2cccnc2)nc2ccc(Cl)cc12` reads 1.17 (inactive); that for `N/C(=N\c1nc2ccccc2o1)NC(=O)C(Cc1ccccc1)N1C(=O)c2ccccc2C1=O` (configuration not stated), 1.09 (inactive). As to `C=CCn1c(=S)[nH]c2nc3c(cc2c1=O)COC(C)(C)C3`, the fluorescence fold increase is 1.03 (inactive).

In the case of `Cc1c(C(=O)N2CCOCC2)[nH]c2ccc(OCc3ccccc3)cc12`, the fluorescence fold increase is 1.13 (inactive). As for `CC(C)C1N=C2c3ccccc3N=C(SCC(=O)c3ccc(O)c(O)c3)N2C1=O` (configuration not stated), the fluorescence fold increase is 1.21 (inactive). With `COc1ccc(N2CCN(C(=O)CSc3nc4cc(OC)c(OC)cc4cc3C#N)CC2)cc1`, the fluorescence fold increase is 1.03 (inactive). Then `c1coc(-c2nc3nc4ccccc4n3nc2-c2ccco2)c1`, with 0.92 (inactive); and `O=C(Oc1ccccc1)c1ccc2nccnc2c1`, with 1.04 (inactive). For the compound `Cc1cccn2c(=O)c3cc(C(=O)N4COCC4(C)C)n(C)c3nc12`, the fluorescence fold increase was 4.96 (active). For `CC(C)NS(=O)(=O)c1ccc(NC(=O)c2cccnc2)cc1`, the fluorescence fold increase is 1.03 (inactive).

As for `COc1ccc(N2C(=O)CCC(C(=O)Nc3ccccn3)C2c2ccc(OC)c(OC)c2)cc1` (configuration not stated), the fluorescence fold increase was 0.92 (inactive). The result for `CCCCOc1ccc(-c2ncc(C(=O)OCC)c(N)n2)cc1` reads 1.17 (inactive); that for `COc1ccc(N2CCN(C(c3cc4ccc(C)cc4[nH]c3=O)c3nnnn3C3CCCC3)CC2)cc1` (configuration not stated), 1.25 (inactive); that for `CCCC(=O)N=c1sc2cccc(F)c2n1C`, 1.09 (inactive). Consider `O=c1[nH][nH]c(=O)c2cc(N3CCCC3)ccc12`, for which the fluorescence fold increase is 2.65 (active).

For the compound `Cc1ccc2c(c1)c1ncn(CCC3=CCCCC3)c(=O)c1n2C`, the fluorescence fold increase was 2.08 (active).

As for `CCOC(=O)c1c(NC(=O)c2cccs2)sc(C)c1C`, the fluorescence fold increase is 1.74 (inactive).

As to `O=C(OC1CCOC1=O)c1ccc(-c2nc3ccccc3s2)s1` (configuration not stated), the fluorescence fold increase was 5 (active). With `COC(=O)C(C)C1Sc2ccccc2NC1=O` (configuration not stated), the fluorescence fold increase was 1.01 (inactive). Then `CN1C(=O)c2ccc(NC(=O)C3CCCCC3)cc2C1=O`, with 4.96 (active); and `COc1cc(NS(=O)(=O)c2ccc(NC(C)=O)cc2)cc(OC)c1`, with 1.13 (inactive). With `CCOC(=O)C1=C(C)N=c2s/c(=C\C(=O)OC)c(=O)n2C1c1ccc(OC)cc1` (configuration not stated), the fluorescence fold increase was 1.08 (inactive). Consider `CCC(=O)Oc1cccc(C(=O)Nc2ccc(-c3nnc(-c4ccco4)o3)cc2)c1`, for which the fluorescence fold increase was 1.53 (inactive). `O=S(=O)(O)c1nc2ccccc2n1Cc1ccc(Cl)cc1`: the fluorescence fold increase was 1.22 (inactive). For `Cc1ccc(N(C(=O)CC2NC(=O)NC2=O)C2(C(=O)NC3CCCC3)CCCCC2)cc1` (configuration not stated), the fluorescence fold increase was 1.11 (inactive). Regarding `CCOc1ccc(N(CC(=O)OC)S(=O)(=O)c2c(C)noc2C)cc1`, the fluorescence fold increase was 1.1 (inactive). Take `CCOc1cc(-c2nc3cc(C)ccn3c2NCC2CCCO2)ccc1O` (configuration not stated): the fluorescence fold increase is 3.63 (active). Then `CC1=C(C(=O)Nc2ccc(Cl)cc2)C(c2ccco2)NC(=O)N1` (configuration not stated), with 1.1 (inactive); and `CC1CCCN(C(=O)c2ccc3c(c2)C(=O)N(CCC2=CCCCC2)C3=O)C1` (configuration not stated), with 1.04 (inactive); and `CC(C)C(=O)N1c2ccccc2NC2=C(C(=O)CCC2)C1c1ccc(N(C)C)cc1` (configuration not stated), with 1.05 (inactive).

With `Cc1cc(NC(=O)c2cnn3cccnc23)n(-c2ccccc2)n1`, the fluorescence fold increase was 1.13 (inactive). Then `O=C(CSc1nc2c(cnn2-c2ccc(F)cc2)c(=O)[nH]1)N1CCCCCC1`, with 1.11 (inactive). For the compound `CC(c1nnc(SCC(=O)Nc2sccc2C#N)n1-c1ccc(Cl)cc1)N(C)C` (configuration not stated), the fluorescence fold increase was 1.06 (inactive). Turning to `CC(Cc1cccs1)NC(=O)NC1CCCCC1` (configuration not stated), the fluorescence fold increase is 1.06 (inactive). As for `Cn1c(=O)[nH]c(=O)c2c1nc(Br)n2CCCCSc1nc2ccccc2o1`, the fluorescence fold increase was 1.1 (inactive).

For the compound `O=C(Nc1cnn(Cc2ccc(Cl)cc2)c1)C1CCCC1`, the fluorescence fold increase is 1.03 (inactive). Then `CCOc1ccc2[nH]c(=O)c(C(c3nnnn3CCOC)N3CCOCC3)cc2c1` (configuration not stated), with 5.03 (active).

Take `O=C(NCCc1ccc2c(c1)OCCO2)c1cc2ccccc2o1`: the fluorescence fold increase was 1.11 (inactive).

Consider `Cc1cc(C)c2c(c1)c(C)cc1nnc(SCC(=O)NCc3ccco3)n12`, for which the fluorescence fold increase was 1.45 (inactive).

Regarding `CC(Sc1nc2ccccc2c(=O)n1Cc1ccco1)C(=O)c1ccccc1` (configuration not stated), the fluorescence fold increase was 1.1 (inactive).

Regarding `COc1ccccc1Oc1ccc(S(=O)(=O)Nc2cccnc2)cc1`, the fluorescence fold increase was 1.1 (inactive). Then `CCOc1cc2[nH]c(=S)n(CCCN3CCCC3=O)c(=O)c2cc1OCC`, with 1.07 (inactive); and `Cc1ccccc1CN1CCN(CC(=O)NCc2ccccn2)C1=O`, with 1.13 (inactive); and `CCOc1ccc2c(c1)cc(CN(C(=O)CC)C1CCCCC1)c1nnnn12`, with 1.21 (inactive). In the case of `CCCC(=O)N1c2ccc(-c3csc(N)n3)cc2CC1C` (configuration not stated), the fluorescence fold increase is 1.13 (inactive). As for `CCOC(=O)c1cn(CC(=O)Nc2ccc(C(C)C)cc2)nn1`, the fluorescence fold increase is 1.16 (inactive). The result for `Cn1c(CCN2CCCCCC2)nc2cc(NC(=O)Nc3ccccc3)ccc21` reads 1.24 (inactive); that for `Cn1c(-c2ccco2)nc2cc3ccccc3cc21`, 4.72 (active).

`COCc1nnc(NC(=O)CS(=O)(=O)Cc2ccccc2)s1`: the fluorescence fold increase is 1.1 (inactive). Then `CC(C)(CNCC(O)c1ccccc1)N1CCOCC1` (configuration not stated), with 1.05 (inactive); and `Cc1ccc2cccc(S(=O)(=O)N3CCN(c4ccccc4F)CC3)c2n1`, with 1.14 (inactive).

For `Cc1ccc(OCC(=O)Nc2ccc(-c3nnc(-c4ccco4)o3)cc2)cc1`, the fluorescence fold increase is 1.37 (inactive).

As for `Cc1ccc(-n2nc3cc(Cl)c(NC(=O)c4ccco4)cc3n2)cc1`, the fluorescence fold increase is 1.84 (inactive). On to `Cc1nc2ccccc2cc1O`, for which the fluorescence fold increase was 2.48 (active). With `CC(=O)c1cccc(NC(=O)c2ccncc2)c1`, the fluorescence fold increase is 1.03 (inactive). Then `CCOC(=O)C1CCCCN1Cc1ccc(OC)c(OC)c1OC` (configuration not stated), with 1.06 (inactive); and `Cc1cc(C)n2nc(C(=O)Oc3ccc4c(c3)OCO4)nc2n1`, with 1.15 (inactive); and `COc1ccc(C2CC(=O)C=C(NCC3CCCO3)C2)cc1` (configuration not stated), with 1.07 (inactive). In the case of `O=C(CSc1nnc(-c2ccc(NS(=O)(=O)c3ccccc3)cc2)o1)NCC1CCCO1` (configuration not stated), the fluorescence fold increase was 1.01 (inactive). With `COCCNC(=O)COc1ccc(C)c(C)c1`, the fluorescence fold increase is 1.07 (inactive). Turning to `O=S(=O)(Nc1ccc2nc(-c3ccco3)[nH]c2c1)c1ccccc1`, the fluorescence fold increase is 2.12 (active). For `O=C(Nc1ccccc1)Nc1ccccc1C(=O)NCc1ccco1`, the fluorescence fold increase was 1.65 (inactive). In the case of `O=C(C1CCC(C(=O)N2CCCC2)CC1)N1CCCC1` (configuration not stated), the fluorescence fold increase is 1.02 (inactive). Turning to `Cc1ccc(C(=O)N2CCN(C3CCCCC3)CC2)s1`, the fluorescence fold increase was 1.14 (inactive). With `CCOc1ccc2nc(N3CCCN(C(=O)Nc4ccccc4C)CC3)c(C#N)cc2c1`, the fluorescence fold increase is 1.7 (inactive). `CCOc1ccccc1-n1c(SCC(=O)N2CCCC2)nnc1-c1ccoc1C`: the fluorescence fold increase is 1.07 (inactive). With `O=C(Nc1ccc(NC(=O)c2cccs2)cn1)c1ccco1`, the fluorescence fold increase is 1.08 (inactive).

For the compound `CO/N=C(\C(=O)N[C@@H]1C(=O)N2C(C(=O)O)=C(COC(C)=O)CS[C@H]12)c1csc(N)n1` (stereo in doubt), the fluorescence fold increase was 1.08 (inactive).
